We go through eight compounds from PubChem BioAssay (Tox21).

Structures are written as SMILES. Where “and” joins values, the source holds several entries; their conditions need not be identical. Equal values may be shown once. Results filed as inconclusive are left out. Some compounds were tested as several samples or in several runs, with calls that do not always agree. Calls of active or inactive are those of the source. Unless noted, calls follow the shape of the dose curve; as a rule, active = well fitted curve in the direction sought with a large enough effect in the repeat runs; inconclusive = weak or mixed curves; inactive = no such curve, though single readings can be large; an effect the other way counts as inactive or inconclusive.

The target of experiment [1] is Peroxisome proliferator-activated receptor delta (Homo sapiens) (UniProt Q03181). Put plainly: qHTS assay to identify small molecule agonists of the peroxisome proliferator-activated receptor delta (PPARd) signaling pathway (AID 743212; calls by dose curve). The method, boiled down:
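Read-out: beta-lactamase FRET fluorescence after 2 h room-temperature incubation with LiveBLAzer B/G substrate. Cells were HEK293H carrying a UAS-bla reporter for PPARd, treated at 37 C with DMSO-dissolved compounds.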

The nature of experiment [2]: qHTS assay to identify small molecule antagonists of the peroxisome proliferator-activated receptor delta (PPARd) signaling pathway - cell viability counter screen (AID 743213). Also: nearly all actives have a fitted effect of over 50% in size. Also: potency is read from the fitted curve at half-maximal effect. The essentials: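 HEK293H PPARd UAS-bla cells, 5 h pre-incubation, compound + L165041 300 nM final, 17 h 37 C; B/G FRET substrate 2 h RT; then CellTiter-Glo 30 min RT, luminescence.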
In general terms: Quantitative high-throughput screening tests each substance at several concentrations.

The target of experiment [3] is Peroxisome proliferator-activated receptor delta (Homo sapiens) (UniProt Q03181). Nature of the experiment: qHTS assay to identify small molecule antagonists of the peroxisome proliferator-activated receptor delta (PPARd) signaling pathway (AID 743215; active = well fitted inhibition curve with a large enough effect in the signal ratio in the repeat runs, not every such curve was filed as active; the % refers to the signal ratio;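 also: cells stimulated with agonist L165041 at 300 nM final during compound exposure; series mostly up to about 62 µM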). The method, boiled down:
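Agonist L165041 (300 nM final) added with compound to PPARd-bla HEK293H UAS-bla reporter cells; 17 h incubation at 37 C. Read-out: LiveBLAzer FRET substrate, 2 h at room temperature, fluorescence intensity.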

The nature of experiment [4]: qHTS assay to identify small molecule agonists of the farnesoid-X-receptor (FXR) signaling pathway - cell viability counter screen (AID 743218). Also: nearly all actives have a fitted effect of over 45% in size. Also: potency is read from the fitted curve at half-maximal effect. The essentials: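 Viability counter screen in the same wells: CellTiter-Glo luminescence, 30 min room-temperature incubation, measured after the beta-lactamase read. Cells were GeneBLAzer FXR-UAS-bla HEK 293T, compound-treated 16 h at 37C.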

Experiment [5] in a line: qHTS assay to identify small molecule antagonists of the farnesoid-X-receptor (FXR) signaling pathway - cell viability counter screen (AID 743221; active = well fitted cell-killing curve with a large enough effect in the repeat runs, not every such curve was filed as active; also: nearly all actives have a fitted effect of over 50% in size; also: potency is read from the fitted curve at half-maximal effect). The method, boiled down: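 Quantitative HTS of the Tox21 10K library run in parallel with the beta-lactamase reporter read. HEK 293T cells carrying a UAS-driven bla reporter got compound and 50 uM CDCA (final) for 16 h; ATP-based luminescence followed.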

The nature of experiment [6]: qHTS assay to identify small molecule agonists of the vitamin D receptor (VDR) signaling pathway - cell viability counter screen (AID 743224). Also: nearly all actives have a fitted effect of over 50% in size. Also: potency is read from the fitted curve at half-maximal effect. The method, boiled down:
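Counter screen run in the same wells as the VDR-bla reporter assay: CellTiter-Glo luminescence, 30 min at room temperature, after 16 h compound treatment at 37C of cells pre-plated for 4 h.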

The nature of experiment [7]: qHTS assay to identify small molecule antagonists of the vitamin D receptor (VDR) signaling pathway - cell viability counter screen (AID 743225). Also: nearly all actives have a fitted effect of over 50% in size. The method, boiled down: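 Cells (VDR-UAS-bla HEK 293T) are plated, rested 4 h at 37C, dosed with compound and 3 nM final 1-alpha,25-dihydroxy vitamin D3, and incubated 16 h. Viability is taken from CellTiter-Glo luminescence in the reporter wells.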

A short description of experiment [8]: qHTS assay to identify small molecule agonists of the NFkB signaling pathway - cell viability counter screen (AID 1159515; calls by dose curve; also: nearly all actives have a fitted effect of over 55% in size; also: potency is read from the fitted curve at half-maximal effect). The essentials: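 Read by CellTiter-Glo luminescence (30 min, room temperature) in the wells also used for the beta-lactamase FRET read. ME-180 NFkB-bla cells at 2,000 per well were plated overnight, then exposed to compound for 5 hr at 37 C.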

Experiment [9] can be described thus: qHTS assay to identify small molecule agonists of the endoplasmic reticulum stress response signaling pathway (AID 1159516; active = well fitted activation curve with a large enough effect in the signal ratio in the repeat runs, not every such curve was filed as active; the % refers to the signal ratio). The method, boiled down: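 Ratiometric FRET readout (405 nm excitation; 460 and 530 nm emission) of a beta-lactamase gene driven by the ER stress response element, after 2 hr substrate loading. HeLa ESRE-bla cells were seeded overnight and treated with compounds for only 5 hr at 37 C.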

The nature of experiment [10]: qHTS assay to identify small molecule agonists of the endoplasmic reticulum stress response signaling pathway - cell viability counter screen (AID 1159517; calls by dose curve; also: nearly all actives have a fitted effect of over 50% in size; also: potency is read from the fitted curve at half-maximal effect). The method, boiled down: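 Steps: seed 1,500 ESRE-bla HeLa cells per well; incubate overnight at 37 C, 5% CO2; add compounds in DMSO for 5 hr; run FRET substrate 2 hr RT; add CellTiter-Glo, wait 30 min, read luminescence.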

Experiment [11] can be described thus: qHTS assay to identify small molecule antagonists of the retinoid-related orphan receptor gamma (ROR-gamma) signaling pathway - cell viability counter screen (AID 1159520). Also: nearly all actives have a fitted effect of over 50% in size. Also: potency is read from the fitted curve at half-maximal effect. The essentials: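 Tet-on ROR gamma CHO cells were given compounds for 2 hr, then doxycycline hyclate at 1 uM final, and incubated 16 hr at 37 C. Viability was measured as ATP content by CellTiter-Glo luminescence.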

Experiment [12] has as its target Nuclear receptor ROR-gamma (Homo sapiens) (UniProt P51449). Put plainly: qHTS assay to identify small molecule antagonists of the retinoid-related orphan receptor gamma (ROR-gamma) signaling pathway (AID 1159521; also: nearly all actives have a fitted effect of over 50% in size; also: potency is read from the fitted curve at half-maximal effect). The essentials:
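RORγ antagonism is scored from reduced reporter luminescence in Tet-on CHO cells. Induction used 1 uM final doxycycline hyclate for 16 h at 37 C, following a 2 h compound exposure.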

Experiment [13] can be described thus: qHTS assay to identify small molecule agonists of the AP-1 signaling pathway - cell viability counter screen (AID 1159525; calls by dose curve; also: nearly all actives have a fitted effect of over 55% in size; also: potency is read from the fitted curve at half-maximal effect). The method, boiled down: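 Same-well cytotoxicity counter screen of the Tox21 10K library in ME-180 cells. The readout is ATP-dependent luminescence after 5 h compound treatment. Data are normalised to DMSO and tetra n-octyl ammonium bromide controls.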

Experiment [14] is described as follows: qHTS assay to identify small molecule agonists of the AP-1 signaling pathway (AID 1159526; calls by dose curve).
Experiment [15] deals with Retinoic acid receptor RXR-alpha (Homo sapiens) (UniProt P19793). Nature of the experiment: qHTS assay to identify small molecule agonists of the RXR signaling pathway (AID 1159527; calls by dose curve; also: nearly all actives have a fitted effect of over 35% in size). The method, boiled down:
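qHTS of the Tox21 10K library in GeneBLAzer RXR-alpha HEK 293T cells carrying a beta-lactamase reporter […]; 16 hr treatment, 9-cis retinoic acid as agonist control, FRET read-out.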

A short description of experiment [16]: qHTS assay to identify small molecule agonists of the RXR signaling pathway - cell viability counter screen (AID 1159529). Also: nearly all actives have a fitted effect of over 50% in size. Also: potency is read from the fitted curve at half-maximal effect. The method, boiled down:
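Cell viability is measured by CellTiter-Glo luminescence, 30 min at room temperature, in wells already read for beta-lactamase. Engineered HEK 293T cells (RXR-alpha-UAS-bla) are dosed 16 hr at 37 C. Tetraoctyl ammonium bromide serves as positive control.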

Experiment [17] addresses Bile acid receptor (Homo sapiens) (UniProt Q96RI1). Nature of the experiment: qHTS assay to identify small molecule agonists of the farnesoid-X-receptor (FXR) signaling pathway (AID 743220; active = well fitted activation curve with a large enough effect in the signal ratio in the repeat runs, not every such curve was filed as active; the % refers to the signal ratio). The essentials:
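FXR-UAS-bla HEK 293T cells carrying a UAS-driven beta-lactamase reporter were plated for 5 h at 37C/5% CO2, then exposed to DMSO-dissolved Tox21 10K compounds for 16 h at 37C. A LiveBLAzer B/G FRET substrate was loaded for 2 h at room temperature before fluorescence reading.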

The target is the same in experiment [18]. Nature of the experiment: qHTS assay to identify small molecule antagonists of the farnesoid-X-receptor (FXR) signaling pathway (AID 743217; active = well fitted inhibition curve with a large enough effect in the signal ratio in the repeat runs, not every such curve was filed as active; the % refers to the signal ratio). The essentials: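 Antagonist mode: chenodeoxycholic acid at 50 uM final stimulates a UAS-driven beta-lactamase reporter in HEK 293T FXR-bla cells during 16 h, 37C compound exposure. Read-out is FRET substrate fluorescence after 2 h at room temperature.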

Experiment [19] addresses Vitamin D3 receptor (Homo sapiens) (UniProt P11473). Nature of the experiment: qHTS assay to identify small molecule agonists of the vitamin D receptor (VDR) signaling pathway (AID 743222; calls by dose curve). The method, boiled down:
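Agonist mode, beta-lactamase reporter: fluorescence from LiveBLAzer B/G FRET substrate (2 h, room temperature) read after 16 h compound treatment at 37 C of VDR-bla cells, which were pre-incubated 4 h after seeding.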

Experiment [20] has the same target. Put plainly: qHTS assay to identify small molecule antagonists of the vitamin D receptor (VDR) signaling pathway (AID 743223; active = well fitted inhibition curve with a large enough effect in the signal ratio in the repeat runs, not every such curve was filed as active; the % refers to the signal ratio). The method, boiled down: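 Fluorescence from LiveBLAzer B/G FRET substrate, read after 2 h at room temperature, reflects beta-lactamase reporter activity in VDR-bla cells treated 16 h at 37C with compounds and agonist 1alpha,25-dihydroxyvitamin D3 (3 nM final).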

Chain of Vitamin D3 receptor (Homo sapiens) (P11473 whole entry, looked up): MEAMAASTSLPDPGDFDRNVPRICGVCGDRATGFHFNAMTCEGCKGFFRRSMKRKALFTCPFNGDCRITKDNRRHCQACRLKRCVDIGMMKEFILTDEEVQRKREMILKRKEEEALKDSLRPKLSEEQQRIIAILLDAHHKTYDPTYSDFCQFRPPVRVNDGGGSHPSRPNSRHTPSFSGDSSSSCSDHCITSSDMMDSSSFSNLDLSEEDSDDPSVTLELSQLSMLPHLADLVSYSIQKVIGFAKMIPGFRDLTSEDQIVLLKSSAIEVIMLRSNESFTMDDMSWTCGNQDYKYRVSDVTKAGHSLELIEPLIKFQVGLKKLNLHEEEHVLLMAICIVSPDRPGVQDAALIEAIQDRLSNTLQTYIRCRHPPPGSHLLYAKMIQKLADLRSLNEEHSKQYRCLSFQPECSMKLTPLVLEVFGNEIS
Chain of Peroxisome proliferator-activated receptor delta (Homo sapiens) (Q03181 whole entry, looked up): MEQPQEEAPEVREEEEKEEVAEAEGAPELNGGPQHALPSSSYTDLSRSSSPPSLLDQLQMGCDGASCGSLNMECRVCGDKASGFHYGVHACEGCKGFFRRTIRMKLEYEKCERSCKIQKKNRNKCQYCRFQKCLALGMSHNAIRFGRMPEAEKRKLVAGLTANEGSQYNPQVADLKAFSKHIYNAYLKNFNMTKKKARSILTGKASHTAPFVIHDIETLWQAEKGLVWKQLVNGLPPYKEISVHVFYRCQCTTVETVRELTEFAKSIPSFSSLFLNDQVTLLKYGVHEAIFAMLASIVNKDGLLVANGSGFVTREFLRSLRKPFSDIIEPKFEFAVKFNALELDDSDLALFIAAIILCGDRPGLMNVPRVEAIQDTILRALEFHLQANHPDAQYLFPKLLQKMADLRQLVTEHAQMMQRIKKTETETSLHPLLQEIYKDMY
Chain of Bile acid receptor (Homo sapiens) (Q96RI1 whole entry, looked up): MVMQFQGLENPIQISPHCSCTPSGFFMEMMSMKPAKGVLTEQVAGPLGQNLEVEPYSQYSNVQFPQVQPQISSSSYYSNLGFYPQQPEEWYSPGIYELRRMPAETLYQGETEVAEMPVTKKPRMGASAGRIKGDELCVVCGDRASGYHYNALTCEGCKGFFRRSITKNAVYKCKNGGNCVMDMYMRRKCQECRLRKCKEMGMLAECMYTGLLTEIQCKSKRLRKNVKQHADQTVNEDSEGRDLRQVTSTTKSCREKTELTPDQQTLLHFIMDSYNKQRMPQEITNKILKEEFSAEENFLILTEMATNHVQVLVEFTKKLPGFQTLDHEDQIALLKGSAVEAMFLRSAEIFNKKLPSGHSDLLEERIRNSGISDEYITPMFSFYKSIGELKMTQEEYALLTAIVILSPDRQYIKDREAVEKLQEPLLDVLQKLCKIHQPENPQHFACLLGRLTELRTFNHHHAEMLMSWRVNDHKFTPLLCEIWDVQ
Chain of Retinoic acid receptor RXR-alpha (Homo sapiens) (P19793 whole entry, looked up): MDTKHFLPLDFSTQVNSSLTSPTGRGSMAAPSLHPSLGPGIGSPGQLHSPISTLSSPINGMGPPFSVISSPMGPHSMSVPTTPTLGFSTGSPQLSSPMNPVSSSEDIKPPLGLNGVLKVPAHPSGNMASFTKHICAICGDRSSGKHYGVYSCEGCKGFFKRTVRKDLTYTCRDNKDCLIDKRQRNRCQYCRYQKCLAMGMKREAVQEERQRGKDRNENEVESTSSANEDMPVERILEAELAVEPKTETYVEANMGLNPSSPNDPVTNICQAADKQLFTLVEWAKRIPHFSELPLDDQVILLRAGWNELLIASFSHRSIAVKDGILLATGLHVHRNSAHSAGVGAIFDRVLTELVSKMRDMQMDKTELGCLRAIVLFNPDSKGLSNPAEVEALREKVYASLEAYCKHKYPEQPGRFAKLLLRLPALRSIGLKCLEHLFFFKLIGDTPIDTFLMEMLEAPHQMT

For the compound `CCn1cc(C(=O)O)c(=O)c2cc(F)c(N3CCNC(C)C3)c(F)c21` (stereo not drawn), the Potency result in experiment [1], in experiment [2], in experiment [3], in experiment [4], in experiment [5] and in experiment [6] was “inactive” in each case. Moreover, the Potency result in [7], in experiment [8], in experiment [10], in experiment [11], in experiment [12] and in experiment [13] was “inactive” throughout. In addition, the Potency entry in experiment [14], in experiment [15] and in experiment [16] was “inactive” each time. In experiment [9], the compound was classed as inactive.
Regarding `O=C(O)c1cn(-c2ccc(F)cc2)c2cc(N3CCNCC3)c(F)cc2c1=O`, the Potency result in experiment [1], in experiment [2], in experiment [3], in experiment [4], in experiment [5] and in experiment [6] was “inactive” each time. The Potency entry in experiment [7], in [8], in experiment [10], in experiment [11], in experiment [12] and in experiment [13] was “inactive” in each case. Further, the Potency entry in experiment [14] and in experiment [16] was “inactive” throughout. The outcome in experiment [9] was inactive.
`COc1ccc(CCN2CCC(Nc3nc4ccccc4n3Cc3ccc(F)cc3)CC2)cc1`: the Potency was 3.16 µM (active) and 23.7 µM (active) in experiment [2]; 2.81 µM (active) and 23.7 µM (active) in [4]; 7.07 µM (active) and 29.8 µM (active) in experiment [5]; 3.98 µM (active) and 10.6 µM (active) in experiment [6]; 17.8 µM (active) in experiment [8]; 31.6 µM (active) in experiment [10]. Besides, the Potency in experiment [11] was 17.6 µM (active) and 26.6 µM (active); in [12] it was 9.9 µM (active) and 11.9 µM (active); in [13], 35.4 µM (active) and inactive; in experiment [16], 8.9 µM (active) and 21.3 µM (active). Besides, the Potency result in experiment [17] and in experiment [14] was “inactive” in each case. For the same compound, the compound was called inactive in experiment [9].
Regarding `Cc1cccc([N+](=O)[O-])c1C(=O)O`, the Potency entry in experiment [1], in experiment [3], in experiment [18], in experiment [4], in experiment [17] and in experiment [5] was “inactive” each time. The Potency entry in [19], in experiment [6], in experiment [7], in experiment [8], in experiment [10] and in experiment [11] was “inactive” in each case. The Potency result in experiment [12], in [13], in experiment [14] and in experiment [16] was “inactive” throughout. Moreover, the compound was called inactive in experiment [9].
As for `CCC(C)(Oc1ccc(C2(c3ccc(OC(C)(CC)C(=O)O)cc3)CCCCC2)cc1)C(=O)O` (stereo not drawn), the Potency entry in experiment [2], in experiment [18], in experiment [4], in experiment [17], in experiment [5] and in [6] was “inactive” in each case. For the same compound, the Potency result in experiment [7], in experiment [8], in [10], in experiment [11], in [12] and in [13] was “inactive” throughout. Further, the Potency entry in [14] and in experiment [16] was “inactive” throughout. Besides, the compound was called inactive in experiment [9].
With `CC(C)CCOCc1ccccc1`, the Potency entry in experiment [2], in [4], in experiment [5], in experiment [19], in experiment [20] and in experiment [6] was “inactive” each time. Moreover, the Potency result in [7], in experiment [8], in [10], in experiment [11], in [12] and in [13] was “inactive” each time. Besides, the Potency entry in experiment [14], in experiment [15] and in [16] was “inactive” in each case. Further, in experiment [9], the call was inactive.
In the case of `CCN(CC)C(=O)Nc1ccc(OCC(O)CNC(C)(C)C)c(C(C)=O)c1` (stereo not drawn), the Potency result in experiment [1], in experiment [2], in experiment [3], in [4], in experiment [5] and in experiment [6] was “inactive” throughout. Also, the Potency result in [7], in experiment [8], in experiment [10], in experiment [11], in experiment [12] and in [13] was “inactive” each time. Further, the Potency entry in [14] and in [16] was “inactive” each time. The outcome in [9] was inactive.
Take `OCC(CO)N[C@H]1C[C@](O)(CO)[C@@H](O)[C@H](O)[C@H]1O`: the Potency result in experiment [1], in experiment [2], in [3], in experiment [18], in experiment [17] and in experiment [5] was “inactive” each time. Further, the Potency result in experiment [19], in experiment [6], in experiment [8], in [10], in experiment [11] and in experiment [12] was “inactive” in each case. The Potency entry in [13], in experiment [14] and in experiment [16] was “inactive” throughout. In addition, the outcome in experiment [9] was inactive.
